Bioassay records as filed in PubChem.
ELG1 repair inh – inhibitors of ELG1-dependent DNA repair in HEK293T cells; Potency, µM (series often up to 46.1 µM), for inactives: at the top dose activity change, negative = inhibition, usual class: inhibitors; 330,000 compounds, 2.3% hits; HEK293T ELG1-luciferase reporter, luminescence, 16 h; DNA damage induced by 5-fluorouridine; also: % is scaled to controls: 0 for no effect and ±100 for the full control effect; nearly all actives have a fitted effect of over 55% in size
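Luminescence from the luciferase reporter, measured 30 min after ONE-Glo reagent at room temperature, was the read-out. Beforehand, 2,000 cells per well were exposed for 16 hr at 37 °C to 5-fluorouridine together with compound or vehicle.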
MCF10A rerep – inducers of DNA re-replication in MCF 10A breast cells; MCF 10A DNA re-replication, Hoechst nuclear intensity, 48 h; Potency, µM (titrated, usually from 46.1 µM), without a hit: at the top dose activity, positive = re-replication, usual class: activators; 350,000 compounds, 2.9% hits; AID 624296; also: % of control where 0% means no effect; nearly all actives have a fitted effect of over 50% in size
KB-3-1 cytotox – KB-3-1 parental cell cytotoxicity; 400,000 compounds, 1.4% hits; Potency, µM (doses to about 46.1 µM), hits mostly cytotoxic; KB-3-1 viability, CellTiter-Glo ATP luminescence, 72 h; also: % is scaled to controls: 0 for no effect and ±100 for the full control effect; nearly all actives have a fitted effect of over 60% in size
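Cytotoxicity measured as CellTiter-Glo luminescence after 72 h at 37 C. Compound titrations were pinned onto drug-naive KB-3-1 parental adenocarcinoma cells grown in DMEM with 10% FBS, and normalized data fitted to concentration-response curves.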
KB-V1 MDR tox – KB-V1 MDR subline cytotoxicity | KB-V1 MDR cells viability, CellTiter-Glo, 72 h | Potency, µM (top dose mostly 46.1 µM), usual class: cytotoxic | 400,000 compounds, 3.4% hits; also: % is scaled to controls: 0 for no effect and ±100 for the full control effect; nearly all actives have a fitted effect of over 60% in size
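KB-V1 MDR subline cells in DMEM (phenol-red free, 10% FBS) exposed to compounds in qHTS concentration series for 72 h at 37 degrees C. Viability read by CellTiter-Glo luminescence; concentration-effect curves fitted after normalization and correction.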
SW480 rereplic – inducers of DNA re-replication in SW480 colon cancer cells; 340,000 compounds, 1.8% hits; AID 624297; Potency, µM (titrated, usually from 46.1 µM), inactives show at the highest dose re-replication activation, most hits filed as activators; SW480 DNA re-replication, Hoechst DNA content imaging, 48 h; also: % of control where 0% means no effect; nearly all actives have a fitted effect of over 55% in size
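Quantitative HTS format with DMSO vehicle controls; 48 hr drug incubation at 37 C, then 40 min Hoechst staining and scanning imager measurement at 405 nm excitation.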
Active calls of the source: *; [ ] = remark or other dose. Compounds with a hit are over-represented: about 8.1% of the library has one in this group of screens. Calls follow the shape of the dose curve; as a rule, active = well fitted curve in the direction sought with a large enough effect; inconclusive = small, poorly fitted or top-dose-only effect, or another doubt; inactive = no such curve, though single readings can be large; an effect the other way counts as inactive or inconclusive. Potency is read from the fitted curve at half-maximal effect.

How did COc1cc(CC(=O)NCCCc2ccccc2)cc(OC)c1OC do in these assays?
ELG1 repair inh: -12%; MCF10A rerep: -1%; KB-3-1 cytotox: inactive; KB-V1 MDR tox: inconclusive; SW480 rereplic: 27%

Results for CCc1ccc2nc(NC3=NCN(CCN4CCOCC4)CN3)nc(C)c2c1 ?
ELG1 repair inh: -20%

Results for COc1cccc(C(=O)N/N=C/c2ccc(OC)c(COc3ccccc3C(N)=O)c2)c1 ?
ELG1 repair inh: 27%; MCF10A rerep: inconclusive; KB-3-1 cytotox: inactive; KB-V1 MDR tox: inactive; SW480 rereplic: 16µM*

What do the screens show for `Cc1ccc(NC(=O)c2c(C)oc3ccc(O)c(CN4CCOCC4)c23)cc1`?
KB-3-1 cytotox: inactive; KB-V1 MDR tox: inactive

Results for Cc1[nH]c2ccccc2c1C(=O)CSc1nc2ccccc2c(=O)n1CCCN1CCOCC1 ?
ELG1 repair inh: inconclusive; MCF10A rerep: 15µM*; KB-3-1 cytotox: inactive; KB-V1 MDR tox: inactive; SW480 rereplic: 4%

What do the screens show for `Cc1ccc2c(C)ccc(O)c2n1`?
ELG1 repair inh: inconclusive; MCF10A rerep: 21µM*; KB-3-1 cytotox: inconclusive; KB-V1 MDR tox: inactive; SW480 rereplic: 0%

What do the screens show for `CCOC(=O)c1sc(Nc2nc3cc4c(cc3s2)OCO4)cc1C`?
ELG1 repair inh: inconclusive; MCF10A rerep: inconclusive; KB-3-1 cytotox: inactive; KB-V1 MDR tox: inactive; SW480 rereplic: -7%

How did CCc1c(C)c2ccccc2[nH]c1=O do in these assays?
KB-3-1 cytotox: 4.1µM*; KB-V1 MDR tox: 2.3µM*

What do the screens show for `O=C(NC1CCN(Cc2ccccc2)CC1)C1CCN(c2nnc(-n3cccc3)s2)CC1`?
ELG1 repair inh: inconclusive; MCF10A rerep: 0%; KB-3-1 cytotox: inactive; KB-V1 MDR tox: inactive; SW480 rereplic: 0%

Results for COc1ccc(C(=O)CSc2nc(-c3ccccn3)nc(C)c2Cl)cc1 ?
ELG1 repair inh: 16µM*; MCF10A rerep: inconclusive; KB-3-1 cytotox: inactive; KB-V1 MDR tox: inactive; SW480 rereplic: inconclusive

Results for O=C(O)c1cccc2c1C(=O)N(Cc1ccccc1)C2 ?
ELG1 repair inh: 4%; MCF10A rerep: -13%; KB-3-1 cytotox: inactive; KB-V1 MDR tox: inactive; SW480 rereplic: -7%[9.22 µM]

What do the screens show for `CSc1nc(S(C)(=O)=O)nc2[nH]c(=O)[nH]c12`?
MCF10A rerep: 0%; KB-3-1 cytotox: inactive; KB-V1 MDR tox: inactive; SW480 rereplic: -1%

What do the screens show for `Cc1cn(S(=O)(=O)c2ccccc2[N+](=O)[O-])cn1`?
ELG1 repair inh: -4%; MCF10A rerep: -43%; KB-3-1 cytotox: inactive; KB-V1 MDR tox: inactive; SW480 rereplic: -38%

What do the screens show for `O/N=C/c1ccc2cccc(OCc3ccccc3)c2n1`?
ELG1 repair inh: 3%; MCF10A rerep: 2%; KB-3-1 cytotox: inactive; KB-V1 MDR tox: inactive; SW480 rereplic: -1%

Results for O=[N+]([O-])c1ccc(/C=N/Nc2ccnc3cc(Cl)ccc23)o1 ?
ELG1 repair inh: 15%; MCF10A rerep: 12%; KB-3-1 cytotox: inactive; KB-V1 MDR tox: inactive; SW480 rereplic: 3.7µM*

What do the screens show for `Cc1ccc(C)c(-n2c3nc(=O)[nH]c(=O)c-3cc3cc([N+](=O)[O-])ccc32)c1`?
ELG1 repair inh: -14%; MCF10A rerep: inconclusive; KB-3-1 cytotox: 23µM*; KB-V1 MDR tox: inactive; SW480 rereplic: 3.2µM*

Results for CCOC(=O)c1cc(C#N)c(SCC(=O)c2cc(C#N)c(SC)nc2C)[nH]c1=O ?
ELG1 repair inh: -2%; MCF10A rerep: -1%; KB-3-1 cytotox: inactive; KB-V1 MDR tox: inconclusive; SW480 rereplic: -3%

What do the screens show for `NC1CCN(c2cccc(Cl)n2)CC1`?
MCF10A rerep: 2%; SW480 rereplic: -2%

Results for O=C(c1ccc(S(=O)(=O)c2cccc(Cl)c2)c([N+](=O)[O-])c1)N1CCN(Cc2ccccc2)CC1 ?
ELG1 repair inh: inconclusive; MCF10A rerep: 21µM*; KB-3-1 cytotox: inconclusive; KB-V1 MDR tox: inconclusive; SW480 rereplic: inconclusive

Results for Cc1ccc(C(=O)n2c3ccccc3c3ccccc32)cc1 ?
ELG1 repair inh: 10%; MCF10A rerep: inconclusive; KB-3-1 cytotox: 10µM*; KB-V1 MDR tox: 8.2µM*; SW480 rereplic: 21µM*

What do the screens show for `CCN(CC)c1ccc(C(=O)NCc2ccc3c(c2)CCN3C(=O)c2ccc(F)cc2)cc1`?
KB-3-1 cytotox: 15µM*; KB-V1 MDR tox: inconclusive

What do the screens show for `O=C(Nc1ccc2oc(-c3ccccc3)nc2c1)c1ccco1`?
ELG1 repair inh: inconclusive; MCF10A rerep: 16%; KB-3-1 cytotox: inactive; KB-V1 MDR tox: 23µM*; SW480 rereplic: -2%

Results for Cc1coc2cc3oc(=O)c(CCC(=O)N4CCCCC4)c(C)c3cc12 ?
KB-3-1 cytotox: inactive; KB-V1 MDR tox: inactive

What do the screens show for `O=C(Nc1ccccc1)c1cccc(-c2nnc(-c3ccccc3)o2)c1`?
ELG1 repair inh: 0%; MCF10A rerep: 1%; KB-3-1 cytotox: inactive; KB-V1 MDR tox: inactive; SW480 rereplic: -9%

What do the screens show for `Cc1ccc2oc(=O)c3cc(C(=O)NCCN4CCN(C)CC4)sc3c2c1`?
ELG1 repair inh: -17%; MCF10A rerep: 5%; KB-3-1 cytotox: inactive; KB-V1 MDR tox: inactive; SW480 rereplic: -1%

What do the screens show for `CN(C)CCCNc1c2c(nc3ccccc13)CCC2`?
ELG1 repair inh: -3%; MCF10A rerep: 4%; KB-3-1 cytotox: inconclusive; KB-V1 MDR tox: inactive; SW480 rereplic: -13%

How did Nc1c(C(=O)Nc2ccccc2F)sc2nc3c(cc12)CCCCCC3 do in these assays?
KB-3-1 cytotox: 13µM*; KB-V1 MDR tox: 6.5µM*

How did N#C/C(C(=O)NCCc1ccccc1)=C1/N=C(NC(=O)c2cccs2)c2ccccc21 do in these assays?
ELG1 repair inh: inconclusive; MCF10A rerep: 8.2µM*; KB-3-1 cytotox: inconclusive; KB-V1 MDR tox: inactive; SW480 rereplic: -41%

Results for O=C(COc1ccc(/C=N/NC(=O)c2cc3ccccc3o2)cc1Cl)Nc1ccccc1 ?
ELG1 repair inh: inconclusive; MCF10A rerep: inconclusive; KB-3-1 cytotox: 7.3µM*; KB-V1 MDR tox: 9.2µM*; SW480 rereplic: 8%
